{"source": "PubChem BioAssay AID1479", "about": "(National Center for Advancing Translational Sciences (NCATS), 2009)", "note": "Several values for one entry are separate records, joined by “and”; a condition that tells them apart may be missing. Equal entries are not always repeated. Out of some 280,000 compounds screened, about 820 (0.29%) were called active. Inconclusive results (about 1%) are left out. Calls come from the whole dose curve; as a rule, active = well fitted curve in either direction with a large enough effect; inconclusive = small, poorly fitted or top-dose-only effect; inactive = flat fitted curve, though single readings scatter. Shown is part of a subset that was picked to be rich in actives. More than one record can exist for a structure, and the calls need not agree. % is set by controls: 0 for no effect and ±100 for the full control effect; potency is the fitted concentration of half-maximal effect; tags give direction and shape of the fitted curve or compound fluorescence and quenching.", "data": [{"test": "Total Fluorescence Counterscreen for Inhibitors of the Interaction of Thyroid Hormone Receptor and Steroid Receptor Coregulator 2", "details": "TRb/SRC2 Texas Red total fluorescence interference; series mostly up to 106 µM; fluorescence change, negative = quenching: at the top concentration", "source_text": "NIH Molecular Libraries Probe Production Network [MLPCN]\nNIH Chemical Genomics Center [NCGC]\nAssay Provider: R. Kip Guy, St. Jude Children's Research Hospital\nThyroid receptor (TR) regulates many homeostatic processes including basal metabolism, cardiovascular function, body weight, and lipid trafficking. TR modulators are potential therapeutics for obesity and hyperlipidemias but current thyroid analogs have undesirable side effects, particularly cardiac stimulation. To identify inhibitors that specifically prevent the interaction of TR with the steroid receptor […] 2 (SRC2), a fluorescence polarization assay was screened. This assay detects interaction of the ligand-binding domain of human TRb with a Texas Red labeled SRC2 peptide, corresponding to a 20 amino acid region of the nuclear receptor interaction domain (Arnold et al., 2006). Total fluorescence (555 nm excitation and 632 nm emission) was measured to identify potential fluorescent and light absorbing compounds. Such compounds may be artifacts that interfere with the fluorescence polarization assay.\nArnold, L. A.; Estebanez-Perpina, E.; Togashi, M.; Shelat, A.; Ocasio, C. A.; McReynolds, A. C.; Nguyen, P.; Baxter, J. D.; Fletterick, R. J.; Webb, P.; Guy, R. K. A high-throughput screening method to identify small molecule inhibitors of thyroid hormone receptor coactivator binding. Sci STKE 2006, p 13.\nNCGC Assay Protocol Summary:\nFor screening, 5 uL/well 0.6 uM TRb and 20 nM SRC2 Texas Red in protein buffer (20mM Tris hydrochloride, 100mM NaCl, 10% glycerol, 1mM EDTA, 0.01% NP-40, 1mM DTT, 1uM T3 and 5% DMSO) was dispensed into black solid 1536-well plates (Grenier) using a solenoid-based dispenser. Following transfer of 23 nL compound or DMSO vehicle by a pin tool, the plates were centrifuged 15 s at 1000 RPM and incubated 5 hr at ambient temperature. The plates were read by an Envision (Perkin Elmer) to detect fluorescence polarization of SRC2 Texas Red (555 nm excitation and 632 nm emission). Data were normalized to unbound (all components except TRb) and bound SRC2 Texas Red controls. Total fluorescence (TF) was calculated as follows: TF = S + 2P where S and P are fluorescence readings in the parallel and perpendicular channels, respectively.\nKeywords: NIH Roadmap, MLPCN, MLI, MLSMR, qHTS, NCGC, qHTS, thyroid hormone receptor, steroid receptor coactivator, fluorescence polarization", "values": [{"smiles": "CC(C)(C)OC(=O)N1CCC(c2c(C(=O)Nc3ccc4c(c3)OCO4)cnn2-c2ccccc2)CC1", "fluorescence change, negative = quenching": "-6.82% (inactive)"}, {"smiles": "CCOc1ccc(CCNC(=O)C(CC)n2nc(C)n3c(cc4sccc43)c2=O)cc1OCC", "note": "(stereo not drawn)", "fluorescence change, negative = quenching": "0.796% (inactive)"}, {"smiles": "COc1ccccc1NC(=O)CN1C(=O)c2ccccc2Sc2ccc(C(=O)N3CCCC3)cc21", "fluorescence change, negative = quenching": "-6.38% (inactive)"}, {"smiles": "CCOc1ccc(N2CC(C)Cn3c2nc2c3c(=O)n(Cc3c(F)cccc3Cl)c(=O)n2C)cc1", "note": "(stereo not drawn)", "fluorescence change, negative = quenching": "-2.1% (inactive)"}, {"smiles": "O=C(Nc1ccc(F)cc1F)c1cnn(-c2ccc(F)cc2)c1-n1cccc1", "fluorescence change, negative = quenching": "0.454% (inactive)"}, {"smiles": "Cc1ccccc1CNC(=O)CCc1cn(Cc2ccccc2C)c2ccccc12", "fluorescence change, negative = quenching": "-3.5% (inactive)"}, {"smiles": "CN(C)c1ccc(N/C=C/C(=O)C(F)(F)F)cc1", "Potency": "44.7 µM [fluorescent] (active)"}, {"smiles": "CCOc1ccc2nc(N3CCCC(C(=O)Nc4cc(C)ccc4C)C3)sc2c1", "note": "(stereo not drawn)", "Potency": "20 µM [quencher] (active)"}, {"smiles": "Cc1ccccc1CNC(=O)C1CCCN(S(=O)(=O)N(C)c2ccc(F)cc2)C1", "note": "(stereo not drawn)", "fluorescence change, negative = quenching": "-1.26% (inactive)"}, {"smiles": "CCOC(=O)c1scc(-c2ccc(C)cc2)c1S(=O)(=O)Nc1cc(C)ccc1C", "fluorescence change, negative = quenching": "-5.89% (inactive)"}, {"smiles": "Cc1ccc(-n2c(SCC(=O)c3ccccc3)nc3c([nH]c4ccccc43)c2=O)cc1", "fluorescence change, negative = quenching": "-3.63% (inactive)"}, {"smiles": "COc1cc(OC)cc(C(=O)Nc2ccc3nc(Nc4cccc(C(F)(F)F)c4)cc(C)c3c2)c1", "fluorescence change, negative = quenching": "-12.6% (inactive)"}, {"smiles": "CC1(C)C(=O)N(Br)C(=O)N1Br", "fluorescence change, negative = quenching": "0.683% [at 201 µM] (inactive)"}, {"smiles": "COc1ccc(OC)c(NC(=O)CSC2=Nc3ccccc3C3=NC(CC(=O)NCc4ccc(F)cc4)C(=O)N23)c1", "note": "(stereo not drawn)", "fluorescence change, negative = quenching": "-3.96% (inactive)"}, {"smiles": "COc1ccc(OC)c(NC(=O)CSC2=Nc3ccccc3C3=NC(CC(=O)NCCc4ccccc4)C(=O)N23)c1", "note": "(stereo not drawn)", "fluorescence change, negative = quenching": "-2.61% (inactive)"}, {"smiles": "COc1cccc(CN2C(=O)CCC2(C)C(=O)NC2CCCCCC2)c1", "note": "(stereo not drawn)", "fluorescence change, negative = quenching": "1.09% (inactive)"}, {"smiles": "Cn1c(=O)c2c(ncn2CC(=O)Nc2cccc(C(F)(F)F)c2)n(C)c1=O", "fluorescence change, negative = quenching": "-1.15% (inactive)"}, {"smiles": "O=S(=O)(c1cccs1)N1CCN(Cc2ccccc2)CC1", "fluorescence change, negative = quenching": "-0.111% (inactive)"}, {"smiles": "COc1cccc(CC2(CO)CCCN(CC3=Cc4cc(OC)ccc4OC3)C2)c1", "note": "(stereo not drawn)", "fluorescence change, negative = quenching": "-6.57% (inactive)"}, {"smiles": "O=C(Nc1ccc2c(c1)OCO2)c1ccc(N2C(=O)c3ccccc3C2=O)cc1", "Potency": "0.0079 µM [quencher] (active)"}, {"smiles": "COc1ccc(Cl)cc1NC(=O)CCn1c(=O)c2cccn2c2ccccc21", "fluorescence change, negative = quenching": "2.79% (inactive)"}, {"smiles": "COc1ccc2c(CN3CCN(S(=O)(=O)c4cccs4)CC3)cc(=O)oc2c1", "fluorescence change, negative = quenching": "5.04% (inactive)"}, {"smiles": "Cc1cc(C)c(N)c(Cl)c1", "fluorescence change, negative = quenching": "-1.53% [at 201 µM] (inactive)"}, {"smiles": "Cc1ccc(C)c2sc(NC(=O)c3ccc(S(=O)(=O)N4CCCC4)cc3)nc12", "fluorescence change, negative = quenching": "-1.98% (inactive)"}, {"smiles": "Oc1c(Cl)cc(Cl)c(Cl)c1Cc1c(O)c(Cl)cc(Cl)c1Cl", "Potency": "inactive and 44.7 µM [quencher] (active)"}, {"smiles": "O=C(Nc1ccon1)c1sc2ccccc2c1Cl", "fluorescence change, negative = quenching": "-5.33% (inactive)"}, {"smiles": "CCOc1cc(NC(=S)NCCCOC)c(OCC)cc1NC(=O)c1ccco1", "Potency": "7940 µM [quencher] (active)"}, {"smiles": "Cc1ccc(NC(=O)c2ccc(CN3CC(=O)N4CCCCC4C3=O)cc2)c(Cl)c1", "note": "(stereo not drawn)", "Potency": "70.8 µM [quencher] (active)"}, {"smiles": "CCOc1cc(C2c3c(-c4ccc(Br)cc4)n[nH]c3C(=O)N2c2ccc(Cl)cc2)ccc1O", "note": "(stereo not drawn)", "fluorescence change, negative = quenching": "0.442% (inactive)"}, {"smiles": "O=C(NCCc1ccccc1)c1ccc2c(c1)N(Cc1ccccc1)C(=O)c1ccccc1S2(=O)=O", "fluorescence change, negative = quenching": "-5.87% (inactive)"}, {"smiles": "Cc1ccc(/C=N/NC(=S)Nc2cccc(S(=O)(=O)N(C)C)c2)o1", "fluorescence change, negative = quenching": "-2.71% (inactive)"}, {"smiles": "CCOC(=O)c1ccc(CSc2nnc3cc(C)c4ccccc4n23)cc1", "Potency": "1.41 µM [quencher] (active)"}, {"smiles": "O=C(CN1CCSc2ccccc21)N1CCN(c2ccccc2)CC1", "fluorescence change, negative = quenching": "-0.0734% (inactive)"}, {"smiles": "COc1cc(OC)c(-n2cc(-c3ccc(Cl)cc3)[nH]c2=O)cc1Cl", "Potency": "126 µM [quencher] (active)"}, {"smiles": "Cc1cccc(C(C)C)c1NC(=O)C(NS(=O)(=O)c1cccc2nsnc12)c1ccccc1", "note": "(stereo not drawn)", "fluorescence change, negative = quenching": "-0.208% (inactive)"}, {"smiles": "O=C(Nc1ccc2nccnc2c1)c1ccco1", "fluorescence change, negative = quenching": "-2.35% (inactive)"}, {"smiles": "Cc1cccc(Cc2c(C)nc3nc(SCc4ccccc4Cl)nn3c2C)c1", "fluorescence change, negative = quenching": "-1.22% (inactive)"}, {"smiles": "COc1ccc(OC)c(CN2C(=O)CCC2(C)C(=O)NC2CCCCCC2)c1", "note": "(stereo not drawn)", "fluorescence change, negative = quenching": "-0.653% (inactive)"}, {"smiles": "CC(C)CC(=O)Nc1nnc(S(=O)(=O)N(C)c2ccc(Cl)cc2)s1", "fluorescence change, negative = quenching": "-12.2% (inactive)"}, {"smiles": "Cc1ccc(S(=O)(=O)n2nc(-c3ccc(Cl)cc3)nc2NCc2ccccc2)cc1", "Potency": "1000 µM [quencher] (active)"}, {"smiles": "O=c1cc(-c2ccc(O)c(O)c2)oc2cccc(O)c12", "fluorescence change, negative = quenching": "-7.29% (inactive)"}, {"smiles": "CC1CN(C(=O)N2CCC(C(=O)NCc3ccco3)CC2)c2cc(Cl)ccc2O1", "note": "(stereo not drawn)", "fluorescence change, negative = quenching": "8.47% (inactive)"}, {"smiles": "O=C(NCCc1ccccc1)c1cnc2sc(N3CCCC3)nn2c1=O", "fluorescence change, negative = quenching": "3.65% (inactive)"}, {"smiles": "CCCOc1ccc(N/C=C/C(=O)C(C)(C)C)cc1", "fluorescence change, negative = quenching": "-7.71% (inactive)"}, {"smiles": "CC(=O)N(CCN(C(C)=O)C(C)=O)C(C)=O", "fluorescence change, negative = quenching": "-0.655% [at 201 µM] (inactive)"}, {"smiles": "COc1ccc(-c2nn(CC(=O)Nc3ccccc3F)c3c2cnc2ccc(F)cc23)cc1", "fluorescence change, negative = quenching": "0.162% (inactive)"}, {"smiles": "Cc1nc2nc(SCC(=O)NC3CCC(C)CC3)nn2c(C)c1Cc1ccccc1Cl", "note": "(stereo not drawn)", "fluorescence change, negative = quenching": "-2.74% (inactive)"}, {"smiles": "O=C(CCn1c(=O)oc2ccccc21)Nc1ccon1", "fluorescence change, negative = quenching": "-0.731% (inactive)"}]}]}
